# Test results from PMC7862700, “An all-to-all approach to the identification of sequence-specific readers for epigenetic DNA modifications on cytosine”.
# Tests used:
# Assay in all cases: DAPPL (digital affinity profiling via proximity ligation, sequencing); 10 mM Tris-HCl pH 7.5, 50 mM NaCl, 1 mM DTT, 4% glycerol, room temperature, 30 min; GST-TFs on glutathione beads, 16-mer random dsDNA library, 0.1% formaldehyde crosslink after washing; high values mean tight binding
# Conditions in all cases: protein: recombinant; tags: N-terminal GST; dsDNA, one strand shown
# FLI1 = molecular target: T1, FLI1 (Homo sapiens, UniProt Q01543 1-452)
# T1 sequence: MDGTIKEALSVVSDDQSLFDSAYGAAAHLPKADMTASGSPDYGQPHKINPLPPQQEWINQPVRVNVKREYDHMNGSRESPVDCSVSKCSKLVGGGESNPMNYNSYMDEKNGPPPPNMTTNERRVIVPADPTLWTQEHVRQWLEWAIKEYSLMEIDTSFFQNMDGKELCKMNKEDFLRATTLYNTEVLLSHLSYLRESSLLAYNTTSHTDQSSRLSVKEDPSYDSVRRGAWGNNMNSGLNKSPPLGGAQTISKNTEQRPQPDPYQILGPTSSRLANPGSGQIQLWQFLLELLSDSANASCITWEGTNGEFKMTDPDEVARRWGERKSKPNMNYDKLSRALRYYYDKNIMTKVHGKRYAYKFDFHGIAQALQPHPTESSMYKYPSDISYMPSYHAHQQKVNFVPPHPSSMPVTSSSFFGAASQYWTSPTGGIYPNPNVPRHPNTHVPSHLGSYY
# Summary of the method: (§1)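 Binding signal is each hexamer's read frequency for a factor divided by its frequency in the tag-only sample. The factors were GST-fused human transcription factors from yeast, captured on glutathione beads, DNA-barcoded and pooled with that sample. Pools were incubated with 200 nmole of a random double-stranded 16-mer DNA library in Tris/NaCl/DTT/glycerol buffer at room temperature for 30 min, then washed, crosslinked with 0.1% formaldehyde, proximity-ligated with BsaI/T4 ligase (1 h, 37 °C), PCR-amplified and sequenced on an Illumina NextSeq500.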
# ELK1 = molecular target: T2, ELK1 (Homo sapiens, UniProt P19419 1-428)
# T2 sequence: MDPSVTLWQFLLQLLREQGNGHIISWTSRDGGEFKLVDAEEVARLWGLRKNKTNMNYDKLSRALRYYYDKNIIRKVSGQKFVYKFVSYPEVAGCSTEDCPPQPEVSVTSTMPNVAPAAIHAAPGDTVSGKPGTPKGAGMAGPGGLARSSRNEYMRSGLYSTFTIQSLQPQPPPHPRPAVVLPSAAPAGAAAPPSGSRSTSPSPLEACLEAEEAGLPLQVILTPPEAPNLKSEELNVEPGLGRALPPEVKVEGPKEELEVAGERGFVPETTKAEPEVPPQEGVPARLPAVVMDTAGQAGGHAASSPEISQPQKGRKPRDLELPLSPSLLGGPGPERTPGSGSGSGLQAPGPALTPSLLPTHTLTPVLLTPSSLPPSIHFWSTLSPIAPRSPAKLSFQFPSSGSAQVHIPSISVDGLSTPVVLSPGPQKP
# Summary of the method: as §1
# GABPA = molecular target: T3, GABPA (Homo sapiens, UniProt Q06546 1-454)
# T3 sequence: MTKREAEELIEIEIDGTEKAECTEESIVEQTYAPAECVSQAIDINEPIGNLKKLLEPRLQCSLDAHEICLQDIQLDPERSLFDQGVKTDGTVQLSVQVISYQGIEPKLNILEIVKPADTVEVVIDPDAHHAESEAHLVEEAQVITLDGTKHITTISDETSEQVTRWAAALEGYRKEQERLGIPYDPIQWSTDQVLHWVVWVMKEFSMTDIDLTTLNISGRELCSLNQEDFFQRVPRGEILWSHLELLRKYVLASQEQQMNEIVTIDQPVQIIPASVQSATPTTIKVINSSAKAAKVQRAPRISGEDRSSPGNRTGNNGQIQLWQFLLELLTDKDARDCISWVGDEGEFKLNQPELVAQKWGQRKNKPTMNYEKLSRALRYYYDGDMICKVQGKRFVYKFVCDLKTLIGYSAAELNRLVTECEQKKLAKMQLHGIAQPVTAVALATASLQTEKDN
# Summary of the method: as §1
# ELF1 = ELF1 (Homo sapiens, UniProt P32519 1-619)
# Chain of ELF1 (P32519 whole entry): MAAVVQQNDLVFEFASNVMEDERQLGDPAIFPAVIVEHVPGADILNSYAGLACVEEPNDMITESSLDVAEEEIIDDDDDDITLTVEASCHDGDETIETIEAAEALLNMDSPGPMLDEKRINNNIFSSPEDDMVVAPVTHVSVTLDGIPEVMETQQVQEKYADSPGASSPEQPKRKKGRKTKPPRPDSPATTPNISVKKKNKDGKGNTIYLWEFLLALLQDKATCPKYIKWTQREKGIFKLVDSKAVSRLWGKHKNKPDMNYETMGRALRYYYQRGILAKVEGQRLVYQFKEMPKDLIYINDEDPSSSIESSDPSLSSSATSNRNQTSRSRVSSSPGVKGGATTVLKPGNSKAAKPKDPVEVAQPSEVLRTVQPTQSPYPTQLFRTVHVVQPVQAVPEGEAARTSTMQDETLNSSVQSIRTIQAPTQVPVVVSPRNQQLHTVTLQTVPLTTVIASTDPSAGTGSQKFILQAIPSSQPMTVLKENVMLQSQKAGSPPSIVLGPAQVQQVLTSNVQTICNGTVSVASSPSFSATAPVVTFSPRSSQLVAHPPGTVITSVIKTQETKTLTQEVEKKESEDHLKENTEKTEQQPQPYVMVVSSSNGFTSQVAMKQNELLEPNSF
# Summary of the method: as §1
# SPI1 = SPI1 (Homo sapiens, UniProt P17947 1-270)
# Summary of the method: as §1
# SPIB = SPIB (Homo sapiens, UniProt Q01892 1-262)
# Chain of SPIB (Q01892 whole entry): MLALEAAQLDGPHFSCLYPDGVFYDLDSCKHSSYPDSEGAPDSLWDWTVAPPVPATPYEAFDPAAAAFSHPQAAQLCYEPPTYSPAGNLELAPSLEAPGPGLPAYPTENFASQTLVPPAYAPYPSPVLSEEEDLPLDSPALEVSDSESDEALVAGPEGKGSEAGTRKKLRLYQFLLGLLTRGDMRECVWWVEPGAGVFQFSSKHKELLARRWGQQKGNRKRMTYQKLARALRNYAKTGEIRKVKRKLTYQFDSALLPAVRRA
# Summary of the method: as §1
# FEV = molecular target: T4, FEV (Homo sapiens, UniProt Q99581 1-238)
# T4 sequence: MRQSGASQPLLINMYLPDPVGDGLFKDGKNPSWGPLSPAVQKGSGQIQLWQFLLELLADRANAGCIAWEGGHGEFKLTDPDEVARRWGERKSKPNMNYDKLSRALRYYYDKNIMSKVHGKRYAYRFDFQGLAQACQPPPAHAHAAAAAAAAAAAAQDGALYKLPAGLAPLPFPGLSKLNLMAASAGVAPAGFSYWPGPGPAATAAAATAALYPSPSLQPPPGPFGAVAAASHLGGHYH
# Summary of the method: as §1
# ETV5 = ETV5 (Homo sapiens, UniProt P41161 1-510)
# Chain of ETV5 (P41161 whole entry): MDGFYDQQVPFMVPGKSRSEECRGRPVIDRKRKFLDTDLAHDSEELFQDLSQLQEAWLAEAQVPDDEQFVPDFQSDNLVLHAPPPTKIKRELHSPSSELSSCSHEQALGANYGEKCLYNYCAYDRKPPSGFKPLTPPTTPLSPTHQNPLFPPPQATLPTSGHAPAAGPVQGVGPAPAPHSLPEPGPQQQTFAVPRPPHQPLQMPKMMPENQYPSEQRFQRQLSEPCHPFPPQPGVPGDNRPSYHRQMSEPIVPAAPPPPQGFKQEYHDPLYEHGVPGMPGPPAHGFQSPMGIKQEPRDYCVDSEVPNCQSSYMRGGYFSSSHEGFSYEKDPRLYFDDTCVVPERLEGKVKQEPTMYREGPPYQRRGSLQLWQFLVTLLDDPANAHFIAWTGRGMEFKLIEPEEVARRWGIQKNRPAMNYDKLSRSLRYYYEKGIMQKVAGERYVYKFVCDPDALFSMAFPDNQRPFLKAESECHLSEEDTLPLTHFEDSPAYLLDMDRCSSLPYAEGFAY
# Summary of the method: as §1
# ELF4 = ELF4 (Homo sapiens, UniProt Q99607 1-663)
# Chain of ELF4 (Q99607 whole entry): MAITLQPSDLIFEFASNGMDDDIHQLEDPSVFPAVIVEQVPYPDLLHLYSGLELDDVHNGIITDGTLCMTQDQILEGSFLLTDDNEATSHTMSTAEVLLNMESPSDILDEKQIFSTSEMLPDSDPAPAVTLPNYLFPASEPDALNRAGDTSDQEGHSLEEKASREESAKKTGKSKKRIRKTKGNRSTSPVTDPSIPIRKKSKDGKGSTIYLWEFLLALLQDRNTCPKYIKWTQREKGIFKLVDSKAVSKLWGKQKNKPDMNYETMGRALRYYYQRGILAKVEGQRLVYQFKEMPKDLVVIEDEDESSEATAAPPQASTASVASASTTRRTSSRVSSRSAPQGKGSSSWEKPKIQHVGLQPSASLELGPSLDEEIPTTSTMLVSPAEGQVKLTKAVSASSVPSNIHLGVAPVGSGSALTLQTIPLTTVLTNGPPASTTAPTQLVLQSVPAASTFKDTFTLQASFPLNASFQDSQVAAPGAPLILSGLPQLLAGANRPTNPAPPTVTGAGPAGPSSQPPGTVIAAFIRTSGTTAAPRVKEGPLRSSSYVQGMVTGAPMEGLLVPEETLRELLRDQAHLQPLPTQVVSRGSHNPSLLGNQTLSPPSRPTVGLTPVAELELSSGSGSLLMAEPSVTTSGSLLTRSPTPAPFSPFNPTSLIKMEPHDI
# Summary of the method: as §1
# ETV2 = molecular target: T5, ETV2 (Homo sapiens, UniProt O00321 1-342)
# T5 sequence: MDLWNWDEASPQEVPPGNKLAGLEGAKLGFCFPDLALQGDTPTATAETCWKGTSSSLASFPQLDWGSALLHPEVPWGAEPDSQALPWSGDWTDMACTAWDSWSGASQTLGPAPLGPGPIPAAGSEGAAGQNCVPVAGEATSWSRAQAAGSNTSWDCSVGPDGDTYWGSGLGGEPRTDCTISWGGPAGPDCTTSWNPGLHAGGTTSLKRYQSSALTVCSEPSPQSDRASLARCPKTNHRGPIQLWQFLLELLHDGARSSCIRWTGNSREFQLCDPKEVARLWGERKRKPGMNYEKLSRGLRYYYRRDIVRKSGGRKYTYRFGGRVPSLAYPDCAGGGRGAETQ
# Summary of the method: as §1
# ETV1 = ETV1 (Homo sapiens, UniProt P50549 1-477)
# Chain of ETV1 (P50549 whole entry): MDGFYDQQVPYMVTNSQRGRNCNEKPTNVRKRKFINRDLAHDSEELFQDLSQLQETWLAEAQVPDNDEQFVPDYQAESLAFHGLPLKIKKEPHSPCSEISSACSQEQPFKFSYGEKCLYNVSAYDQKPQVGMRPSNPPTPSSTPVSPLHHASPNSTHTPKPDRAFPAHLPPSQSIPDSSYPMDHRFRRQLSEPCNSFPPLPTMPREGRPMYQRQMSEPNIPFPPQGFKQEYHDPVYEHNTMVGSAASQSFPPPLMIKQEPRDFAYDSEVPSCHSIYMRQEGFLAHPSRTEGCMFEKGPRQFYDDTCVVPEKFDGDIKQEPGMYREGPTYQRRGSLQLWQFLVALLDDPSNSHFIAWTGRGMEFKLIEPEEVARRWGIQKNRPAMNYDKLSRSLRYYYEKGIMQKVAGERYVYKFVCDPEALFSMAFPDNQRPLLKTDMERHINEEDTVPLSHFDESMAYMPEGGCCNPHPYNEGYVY
# Summary of the method: as §1
# ERF = molecular target: T6, ERF (Homo sapiens, UniProt P50548 1-548)
# T6 sequence: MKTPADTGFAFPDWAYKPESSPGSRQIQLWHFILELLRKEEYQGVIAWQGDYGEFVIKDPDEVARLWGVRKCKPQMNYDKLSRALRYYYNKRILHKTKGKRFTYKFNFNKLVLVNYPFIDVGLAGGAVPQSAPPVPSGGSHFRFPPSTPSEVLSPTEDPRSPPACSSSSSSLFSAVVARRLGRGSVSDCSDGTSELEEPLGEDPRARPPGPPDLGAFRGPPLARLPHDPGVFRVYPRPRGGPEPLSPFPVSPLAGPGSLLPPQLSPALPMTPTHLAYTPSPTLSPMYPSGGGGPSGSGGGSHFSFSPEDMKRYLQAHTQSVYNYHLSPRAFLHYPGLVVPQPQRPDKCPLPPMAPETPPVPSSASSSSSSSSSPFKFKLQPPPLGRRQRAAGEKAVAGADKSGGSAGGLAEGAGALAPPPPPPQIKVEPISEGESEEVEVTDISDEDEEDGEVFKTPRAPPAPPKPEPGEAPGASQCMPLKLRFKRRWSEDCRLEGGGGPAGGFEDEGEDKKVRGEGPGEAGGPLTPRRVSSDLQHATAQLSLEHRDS
# Summary of the method: as §1
# ETV3L = molecular target: T7, ETV3L (Homo sapiens, UniProt Q6ZN32 1-361)
# T7 sequence: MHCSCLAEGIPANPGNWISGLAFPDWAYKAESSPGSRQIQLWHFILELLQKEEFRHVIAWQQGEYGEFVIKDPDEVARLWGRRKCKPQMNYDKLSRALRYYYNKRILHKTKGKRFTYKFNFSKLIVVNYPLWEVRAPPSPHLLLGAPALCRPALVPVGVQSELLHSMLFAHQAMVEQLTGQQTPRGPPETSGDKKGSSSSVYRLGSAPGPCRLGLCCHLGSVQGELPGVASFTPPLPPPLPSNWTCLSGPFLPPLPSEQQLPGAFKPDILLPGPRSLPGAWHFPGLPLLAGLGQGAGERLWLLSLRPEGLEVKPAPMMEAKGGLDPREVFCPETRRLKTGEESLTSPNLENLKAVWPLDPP
# Summary of the method: as §1
# ETS2 = molecular target: T8, ETS2 (Homo sapiens, UniProt P15036 1-469)
# T8 sequence: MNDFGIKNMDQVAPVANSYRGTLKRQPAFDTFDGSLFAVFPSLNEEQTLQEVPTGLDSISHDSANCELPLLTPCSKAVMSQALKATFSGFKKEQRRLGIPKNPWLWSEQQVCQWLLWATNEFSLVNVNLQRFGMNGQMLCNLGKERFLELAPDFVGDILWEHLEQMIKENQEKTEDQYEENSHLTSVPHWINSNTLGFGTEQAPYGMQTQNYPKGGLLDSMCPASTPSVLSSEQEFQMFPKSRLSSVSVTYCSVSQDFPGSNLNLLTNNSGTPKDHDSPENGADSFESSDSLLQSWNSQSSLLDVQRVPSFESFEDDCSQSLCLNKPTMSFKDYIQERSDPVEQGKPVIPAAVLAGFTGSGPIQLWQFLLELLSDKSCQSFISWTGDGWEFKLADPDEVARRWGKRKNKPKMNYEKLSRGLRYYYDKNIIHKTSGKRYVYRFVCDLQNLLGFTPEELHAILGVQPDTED
# Summary of the method: as §1
sequence,measurement,setting,value
GCCTGA,binding signal,FLI1,"1.05 fold enrichment (6-mer frequency, TF over GST control)"
same,binding signal,ELK1,"1.13 fold enrichment (6-mer frequency, TF over GST control)"
same,binding signal,GABPA,"1.11 fold enrichment (6-mer frequency, TF over GST control)"
same,binding signal,ELF1,"1.04 fold enrichment (6-mer frequency, TF over GST control)"
same,binding signal,SPI1,"1.05 fold enrichment (6-mer frequency, TF over GST control)"
same,binding signal,SPIB,"1.09 fold enrichment (6-mer frequency, TF over GST control)"
same,binding signal,FEV,"1.1 fold enrichment (6-mer frequency, TF over GST control)"
same,binding signal,ETV5,"1.09 fold enrichment (6-mer frequency, TF over GST control)"
same,binding signal,ELF4,"1.06 fold enrichment (6-mer frequency, TF over GST control)"
same,binding signal,ETV2,"1.03 fold enrichment (6-mer frequency, TF over GST control)"
same,binding signal,ETV1,"1.05 fold enrichment (6-mer frequency, TF over GST control)"
same,binding signal,ERF,"1.07 fold enrichment (6-mer frequency, TF over GST control)"
same,binding signal,ETV3L,"1.12 fold enrichment (6-mer frequency, TF over GST control)"
same,binding signal,ETS2,"1.02 fold enrichment (6-mer frequency, TF over GST control)"
